Results as given in PubChem BioAssay.
Unmarked numbers belong to inactive results. How the calls were made is not given here.

Biological target: Pantothenate synthetase (Mycobacterium tuberculosis (strain ATCC 25618 / H37Rv)) (UniProt P9WIL5)
Assay: Coupled enzyme confirmation of inhibitors against recombinant Mtb PanC (AID 375);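 further: 0% = full reaction with vehicle and 100% = no enzyme background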
Conditions: coupled enzyme assay; at 10 µM, stronger effect = higher value

Sequence of Pantothenate synthetase (Mycobacterium tuberculosis (strain ATCC 25618 / H37Rv)) (P9WIL5 whole entry, looked up): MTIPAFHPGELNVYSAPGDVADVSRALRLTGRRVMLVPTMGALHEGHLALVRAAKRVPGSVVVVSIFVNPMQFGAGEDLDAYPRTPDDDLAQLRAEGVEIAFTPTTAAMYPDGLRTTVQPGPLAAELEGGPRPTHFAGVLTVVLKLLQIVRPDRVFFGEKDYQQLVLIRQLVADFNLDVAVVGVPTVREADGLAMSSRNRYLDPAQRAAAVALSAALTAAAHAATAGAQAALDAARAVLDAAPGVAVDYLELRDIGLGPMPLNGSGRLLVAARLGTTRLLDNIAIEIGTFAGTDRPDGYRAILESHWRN

| Structure (SMILES) | inhibition [%] |
| --- | --- |
| COc1ccc(N2CCN(CCCNC(=O)C3CCCN(S(=O)(=O)c4cnc[nH]4)C3)CC2)cc1 (configuration not stated) | 0 |
| O=C(NCC1CCCO1)C1CCCN(S(=O)(=O)c2cccc3nsnc23)C1 (configuration not stated) | 4 |
| COc1ccc(OCCCC(=O)Nc2nncs2)cc1 | 0 |
| CC1(C)OC(=O)C(=CNc2ccccc2)C(=O)O1 | 4 |
| CCOC(=O)c1cnc2c(OC)cccc2c1N1CCN(c2ccc(OC)cc2)CC1 | 0 |
| COC(=O)c1[nH]c2cc(OC)ccc2c1NC(=O)CCN1CCCCC1 | 1 |
| COc1cccc(C(=O)Nc2cccc(C(=O)N3CCOCC3)c2)c1 | 2 |
| CCN(CC(=O)Nc1ccc2c(c1)OCCO2)Cc1cc(=O)oc2cc(C)c(C)cc12 | 0 |
| Cc1cccc(N2CCN(Cc3c(C)n(C)n(-c4ccccc4)c3=O)CC2)c1C | 0 |
| Cc1ccccc1NC(=O)NCCCN1CCN(C2CCCCC2)CC1 | 0 |
| CC1(C)CC(=O)c2sc(NS(C)(=O)=O)nc2C1 | 0 |
| COCCc1ccc(OCC(O)CNC(C)C)cc1 (configuration not stated) | 6 |
| CCn1c(CCC(=O)Nc2nc3c(s2)CCCC3)nc2cc(S(=O)(=O)N(C)C)ccc21 | 3 |
| CC(C)Nc1ncnc2c1cnn2-c1ccccc1 | 0 |
| CCOC(=O)c1sc(Nc2nc3c(OC)cccc3s2)nc1C | 1 |
| CCOC(=O)N1CCC(NC(=O)c2ccc3nc(N4CCOCC4)sc3c2)CC1 | 5 |
| Cc1ccccc1-c1nc(CS(=O)(=O)CC(=O)NCc2ccc3c(c2)OCO3)c(C)o1 | 6 |
| COc1cc(C(=O)Nc2cccc(-c3nc4cc(C)ccc4o3)c2)cc(OC)c1OC | 3 |
| CCN(CC)S(=O)(=O)c1ccc2oc(C(=O)O)c(C)c2c1 | 0 |
| O=C(O)Cc1ccccc1C(=O)O | 0 |
| COc1ccc(Br)cc1C1N2CC3(C)CN1CC(C)(C2)C3=O (configuration not stated) | 0 |
| COC(=O)c1ccc(NC(=O)CN2C(=O)CSC2=O)cc1 | 5 |
| Cc1noc(C)c1COc1cccc(C(=O)Oc2ccc3c(c2)OCO3)c1 | 0 |
| Cc1ccc(C)n1-c1ccc(N2CCOCC2)cc1 | 0 |
| Cc1ccc(NC(=O)C2CCCN(S(=O)(=O)c3cnc[nH]3)C2)c(Br)c1 (configuration not stated) | 0 |
| Cc1ccccc1-n1c(=O)c2ccccc2n2nnnc12 | 0 |

| Structure (SMILES) | inhibition [%] |
| --- | --- |
| Cc1cc(C)nc(NC2=NCC(=O)N2c2ccc(Cl)cc2)n1 | 0 |
| Cc1cc(NC(=O)C23CCC(C)(C(=O)O2)C3(C)C)no1 (configuration not stated) | 1 |
| Cc1nc2ccc(S(=O)(=O)NC(C(=O)NCc3cccs3)C(C)C)cc2s1 (configuration not stated) | 0 |
| Cc1cc(C)n(-c2nc3c(c(=O)n(Cc4ccc(Cl)c(Cl)c4)c(=O)n3C)n2C)n1 | 1 |
| O=c1c2[nH]c3ccccc3c2ncn1CCCn1ccnc1 | 0 |
| CC(C)CN(CC(C)C)c1nc(N)c(C#N)c(CC#N)c1C#N | 0 |
| COc1ccccc1-c1ccc(Nc2cccc(C(C)=O)c2)nn1 | 0 |
| CCCCc1c(O)nc(SCCN(C)C)n(-c2ccccc2)c1=O | 0 |
| COc1ccc(OC(C)C(=O)N2CCN(c3ccccn3)CC2)cc1 (configuration not stated) | 7 |
| O=C(CN(c1ccc(F)cc1)S(=O)(=O)c1ccc2c(c1)OCCO2)NCC1CCCO1 (configuration not stated) | 0 |
| Cn1c2c(c(=O)n(C)c1=O)C(NC(=O)C(C)(C)C)(C(F)(F)F)C(=O)N2 (configuration not stated) | 0 |
| COCCn1c(CN(Cc2ccccc2)Cc2ccccc2)nc2c1c(=O)n(C)c(=O)n2C | 0 |
| CC(=O)OCC(=O)[C@@]1(O)[C@H](C)C[C@H]2[C@@H]3CCC4=CC(=O)C=C[C@]4(C)[C@@]3(F)[C@@H](O)C[C@@]21C | 4 |
| Cc1ccc(C(=O)N2CCCC(c3nc4c(nnn4Cc4ccccc4)c(=O)[nH]3)C2)cc1 (configuration not stated) | 1 |
| CC(C)(C#N)Nn1cnnc1 | 0 |
| COc1ccc(-n2nc(C(=O)NCC(=O)NCC3CCCO3)c3ccccc3c2=O)cc1 (configuration not stated) | 0 |
| COc1ccc(-c2coc3cc(O)cc(O)c3c2=O)cc1 | 5 |
| CC(C)C(c1nnnn1C1CCCC1)N1CCCc2ccccc21 (configuration not stated) | 0 |
| CCCn1c(NCc2ccc3c(c2)OCO3)nc2ccccc21 | 0 |
| O=C(NCCC1=CCCCC1)c1cc2c(s1)CS(=O)(=O)C2 | 1 |
| O=C(NCc1ccco1)c1cnc2n(c1=O)CCS2 | 0 |
| COc1ccc(-c2noc(-c3ccccc3C(=O)NCc3ccco3)n2)cc1 | 3 |
| Cc1csc(NC(=O)c2ccco2)n1 | 0 |
| Cc1cc(NCCCn2ccnc2)n2c(nc3ccccc32)c1C#N | 0 |
| Cc1c(=O)n(OCc2ccccn2)c2ccccc2[n+]1[O-] | 0 |
| COC(=O)CCC(=O)Nc1ccc(S(=O)(=O)N2CCCCCC2)cc1 | 0 |

| Structure (SMILES) | inhibition [%] |
| --- | --- |
| Cc1ccc(S(=O)(=O)NCCSc2nnnn2-c2ccc(C(N)=O)cc2)cc1 | 0 |
| O=C(O)Cn1nc2ccccc2n1 | 0 |
| Cc1ccc(C(=O)NC(Cc2c[nH]c3ccccc23)C(=O)O)o1 (configuration not stated) | 0 |
| Cc1c(C(=O)NC2CC2)oc2ccc(S(=O)(=O)N3CCCCCC3)cc12 | 0 |
| O=C(COC(=O)CSc1nnc(-c2ccc(Cl)cc2)o1)NCc1ccc2c(c1)OCO2 | 12 |
| Oc1cnc2ccccc2c1CN1CCOCC1 | 4 |
| CC(C)Cc1nc(N2CCN(C(=O)c3ccco3)CC2)c(C#N)c2c1CCC2 | 5 |
| O=C(CSc1ncnc2nc[nH]c12)c1ccc(Cl)cc1 | 1 |
| NC(=O)CCS(=O)(=O)CCN1CCCCC1 | 0 |
| O=C(c1ccccc1)c1coc2ccc(O)c(CN3CCOCC3)c12 | 4 |
| CCCCOC(=O)C1=C(C)Nc2ncnn2C1c1cccc(OC)c1OC (configuration not stated) | 8 |
| COc1cccc(CN2CCN(C(=O)CC(C)C)CC2)c1 | 6 |
| COc1ccc(NC(=O)c2oc3ccc(S(=O)(=O)N4CCC5(CC4)OCCO5)cc3c2C)cc1 | 6 |
| CCOC(=O)c1cc2n(n1)C(C(F)(F)C(F)(F)F)CC(C)N2 (configuration not stated) | 1 |
| COc1ccc(-c2noc(-c3ccccc3C(=O)Nc3cccnc3)n2)cc1 | 0 |
| CC(C)CCNC(=O)NC(=O)CN1C(=O)NC2(CCCCC2)C1=O | 2 |
| COc1cccc(NC(=O)N[C@@H](Cc2ccccc2)C(=O)O)c1 | 0 |
| Cc1cc(C)n(-c2nc(C)nc3c2cnn3-c2ccccc2)n1 | 0 |
| CCOC(=O)C1CCN(C(=O)c2c(-c3c(Cl)cccc3Cl)noc2C)CC1 | 0 |
| Cc1ccc(-c2nnn(CC(=O)N(CC(=O)NCC3CCCO3)c3ccccc3)n2)o1 (configuration not stated) | 3 |
| CCCS(=O)(=O)Nc1c(C(=O)O)[nH]c2ccccc12 | 0 |
| C[C@H](NC(=O)Nc1ccccc1F)C(=O)O | 2 |
| O=C(CSc1nnc2c3cc(F)ccc3nc(-c3ccccc3)n12)N1CCOCC1 | 0 |
| Nc1nc(-c2ccccc2)cc(C(F)(F)F)n1 | 5 |
| CNC(=O)c1c(O)c2cccc3c2n(c1=O)CC3 | 1 |
| COC(=O)C(C)Sc1nc2c(c(=O)n1-c1ccccc1)SCC2 (configuration not stated) | 0 |

| Structure (SMILES) | inhibition [%] |
| --- | --- |
| Cc1ccc(S(=O)(=O)CCc2nnc(NC(=O)c3cnccn3)s2)cc1 | 8 |
| O=C(Nc1ccc2c(c1)OCO2)N1CCN(c2ncccn2)CC1 | 0 |
| Cc1cccc(NC(=O)CC2NC3CCCCC3NC2=O)c1 (configuration not stated) | 0 |
| CCCC(CCC)C(=O)NCCN1CCOCC1 | 0 |
| COc1ccccc1OCc1nc2ccccc2[nH]1 | 0 |
| CC(=O)c1ccc(NC2OC(C)C(O)C(O)C2O)cc1 (configuration not stated) | 3 |
| COc1ccc2c(c1)C(=NO)c1cc(OC)ccc1-2 | 0 |
| CC(=O)[C@@]1(O)CC[C@H]2[C@@H]3C[C@H](C)C4=CC(=O)C=C[C@]4(C)[C@@]3(F)[C@@H](O)C[C@@]21C | 6 |
| COc1ccc(OCc2nc(N)nc(Nc3cccc(C)c3C)n2)cc1 | 1 |
| CCSc1nncn1/N=C/c1ccc(OC)c(OC)c1 | 4 |
| Cc1noc(/C=C/N(C)C)c1S(=O)(=O)N1CCCC(C(=O)NCCC2=CCCCC2)C1 (configuration not stated) | 0 |
| O=C(C1CC1)N1CCC(c2nc(-c3ccc(S(=O)(=O)NCC4CCCO4)cc3)no2)CC1 (configuration not stated) | 0 |
| CCSc1nnc(NC(=O)C2CCCN(S(=O)(=O)c3cnc[nH]3)C2)s1 (configuration not stated) | 7 |
| COC(=O)c1c(NC(=O)CSc2nnnn2C)sc(C)c1C | 0 |
| CCN(CC(=O)NCc1cccs1)C(=O)c1cc(S(=O)(=O)N2CCOCC2)ccc1C | 0 |
| CC(C)(C)c1ccc(OCC(=O)O)cc1 | 1 |
| O=S(=O)(c1ccc2c(c1)OCCO2)N1CCN(Cc2ccc3c(c2)OCO3)CC1 | 4 |
| Nc1ncnc2nc(Sc3ccc(Cl)cc3)[nH]c12 | 0 |
| Cc1ccccc1OCC(O)CN (configuration not stated) | 0 |
| COc1ccccc1NC(=O)N1CCCC1C(=O)NC1CCCCC1 (configuration not stated) | 0 |
| CC(=O)C1=C(O)C(=O)N(Cc2ccco2)C1c1ccc(F)cc1 (configuration not stated) | 10 |
| Cn1c(-c2ccc(C(C)(C)C)cc2)n[nH]c1=S | 0 |
| CS(=O)(=O)c1ncc(Cl)c(C(=O)Nc2ccc(N3CCOCC3)cc2)n1 | 2 |
| CCCNC(=O)C1CCN(S(=O)(=O)c2ccc3nc4c(c(C(=O)O)c3c2)CCCCC4)CC1 | 0 |
